Source: PubChem BioAssay AID1569 (National Center for Advancing Translational Sciences (NCATS), 2009)
Records with an inconclusive call do not appear. Activity calls are given as the source filed them. Calls follow the shape of the dose curve; as a rule, active = well fitted inhibition curve with a large enough effect; inconclusive = small, poorly fitted or top-dose-only effect, or effect the other way, or another doubt; inactive = no such curve, though single readings can be large or run the other way.

Assay: Confirmation Concentration-Response Assay for lipid storage modulators; also: nearly all actives have a fitted effect of over 80% in size;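 as to activity change, negative = inhibition: -100% = full block of lipid deposition by 20 µM Triacsin C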
Conditions: Drosophila S3 cells, lipid droplet BODIPY/CellTracker ratio, 18-24 h; series mostly up to 46.1 µM; activity change, negative = inhibition: at the top concentration
Method in brief: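 Cells at 5,000/well received compound as a titration plus oleic acid (added as 400 uM solution) and were incubated 18–24 h at 24 °C. BODIPY 493/503 lipid signal and CellTracker Red cell count were read by 488-nm laser-scanning cytometry. Activity was normalised to 20 uM Triacsin C.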
Potency is read from the fitted curve at half-maximal effect.

Potency, active:
CNC(=O)c1sc2nc(-c3ccc(OC)cc3)cn2c1C 15.8 µM, COc1c(C)cc(C(=O)C2CCCN(C(=O)c3ccc4[nH]ccc4c3)C2)cc1C (stereo unspecified) 17.3 µM, CC(C)(C)c1cc[n+](C2=C([O-])c3ccccc3C(=O)/C2=N\S(=O)(=O)c2cccs2)cc1 28.1 µM, O=C(Nc1ccc(Cl)c(Cl)c1)Nc1ccc(Br)cc1F 8.88 µM, OCCNc1c2ccccc2nc2c(F)c(F)c(F)c(F)c12 8.65 µM, N#Cc1ccsc1NC(=O)CN1CCN(S(=O)(=O)c2ccccc2C(F)(F)F)CC1 1.25 µM, Cc1ccc(C)c(OCc2cc(C(=O)N3CC[C@@H]4CCCC[C@H]4C3)no2)c1 14.1 µM, CCN(CC)S(=O)(=O)c1cccc(NC(=O)CNc2cccc(S(=O)(=O)N3CCCC3)c2)c1 1.99 µM, c1ccc2c(c1)OCC(CNc1ncnc3sccc13)O2 (stereo unspecified) 0.996 µM, COC(c1ccccc1)c1nnc(CCC(=O)NC2C3CC4CC(C3)CC2C4)o1 (stereo unspecified) 5.6 µM, CCCCCCCCCCCCCCCC[n+]1cccc2ccccc21 1.22 µM, Cc1cc(C)c(Cc2c(C)nc3c(C(=O)NCc4ccco4)cnn3c2C)c(C)c1 7.05 µM, COc1ccc(CCNC(=O)CSc2ccc3ccccc3c2)cc1OC 1.41 µM, COc1ccccc1C(=O)O[C@H]1[C@H](Cc2ccccc2)NS(=O)(=O)[C@H]2C[C@@H]3C=C[C@]12O3 8.88 µM, O=C(CCC1CCCN(C(=O)c2ccc3c(c2)OCCO3)C1)NCc1ccccc1F (stereo unspecified) 2.23 µM, C1=C(CCNc2ncnc3c2[nH]c2ccccc23)CCCC1 0.996 µM, COc1cc(NC(=O)COc2ccccc2[N+](=O)[O-])ccc1NC(=O)c1cccs1 17.7 µM, Cc1cc(N2CCCC2=O)cc(C)c1S(=O)(=O)NCCOc1ccc(C(C)(C)C)cc1 3.97 µM, COc1ccc(CCn2ccc(O)c(Cc3ccc(Cl)cc3)c2=O)cc1OC 0.315 µM, CCCOc1ccc2oc(=O)c3c(c2c1)CCCN3C(=O)CN1CCN(C(=O)c2ccco2)CC1 1.99 µM, CN(C1=C(N2CCOCC2)C(=O)c2ccccc2C1=O)c1ccccc1 6.28 µM, COc1cc(/C=N/NC(=O)c2ccc(CN3C(=O)c4cccc5cccc3c45)cc2)cc(OC)c1O 4.99 µM, O=C(Nc1cccc(S(=O)(=O)N2CCCCC2)c1)c1ccccc1NS(=O)(=O)c1ccc(F)cc1 28.1 µM, CC(=O)Nc1cccc(C(=O)NC2CCCc3c2cnn3-c2ccccc2F)c1 (stereo unspecified) 14.1 µM, Cc1nn(C)c(C)c1CN(Cc1nc(CCC(C)C)no1)C(C)C 12.5 µM, CCN(CC(=O)Nc1c(F)cccc1F)C(=O)CCCc1c[nH]c2ccccc12 0.628 µM, COc1ccc(CCNC(=O)COc2ccc(S(=O)(=O)NC3CCCCC3)cc2Cl)cc1OC 3.97 µM

Activity change, negative = inhibition, inactive:
CSCCC(NS(=O)(=O)c1ccc2c(c1)OCCO2)C(=O)N(C)Cc1ccc(C)cc1 (stereo unspecified) -2.98%, CCOc1ccc(CCNC(=O)CSCc2ccc(C)cc2)cc1OCC -24%, CCNC(=O)NC1(C(=O)N2CCC(Cc3ccccc3)CC2)CCCCC1 -11.1%, COc1ccccc1NC(=O)NC1(C(=O)N2CCC(C)CC2)CCCCC1 -17.9%, CCOc1ccc(CCNC(=O)COC(=O)c2cccc(S(=O)(=O)N3CCCCC3)c2)cc1OCC -7.33%, CCOc1ccc(CCNC(=O)COC(=O)CSc2ccccc2C)cc1OCC 22.7%, COc1ccc(NC(=O)NC2(C(=O)N3CCOCC3)CCCCC2)cc1 25.8%, COCCCN1C(=O)c2ccc(C(=O)OCC(=O)NCc3ccccc3OC)cc2C1=O 24.1%, O=C(CCc1ccccn1)NC1CCCc2c1cnn2-c1ccc(F)cc1F (stereo unspecified) -20.8%
